Laboratory results as given in PubChem BioAssay (Tox21).
Unmarked numbers belong to inactive results. Results filed as inconclusive are left out. Where a call stands in place of a potency, no number is given. The source made the active and inactive calls. Unless noted, calls come from the whole dose curve; as a rule, active = well fitted curve in the direction sought with a large enough effect in the repeat runs; inconclusive = weak or mixed curves; inactive = flat fitted curve, though single readings scatter.

Experiments:
[1] = qHTS assay to test for compound auto fluorescence at 535 nm (green) in HEK293 cells (AID 720680)
[2] = qHTS assay to test for compound auto fluorescence at 460 nm (blue) in HEK293 cell free culture (AID 720681)
Summary of the method: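 Blue fluorescence (Ex 405/Em 460 nm, triamterene-equivalent) was read immediately after pin transfer of compound or DMSO into medium (DMEM, 10% FBS) without cells.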

[3] = qHTS assay to test for compound auto fluorescence at 535 nm (green) in HEK293 cell free culture (AID 720682)
Summary of the method: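 No cells present: wells hold DMEM supplemented with 10% FBS, into which compound or vehicle is pinned. Green emission is then recorded (485 nm excitation, 535 nm emission) and scaled to fluorescein.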

[4] = qHTS assay to test for compound auto fluorescence at 590 nm (red) in HEK293 cell free culture (AID 720683)
Summary of the method: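 Red-channel autofluorescence of compounds in culture medium (DMEM, 10% FBS), no cells, measured at 540/590 nm. Rose Bengal sodium is the reference fluorophore for equivalence.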

[5] = qHTS assay to test for compound auto fluorescence at 590 nm (red) in HepG2 cell free culture (AID 720684)
Summary of the method: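 No cells present: MEM + 10% FBS only. Compound pinned in, red label read (540/590 nm). Activity = fluorescence equivalent to Rose Bengal sodium.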

[6] = qHTS assay to test for compound auto fluorescence at 535 nm (green) in HepG2 cell free culture (AID 720686)
[7] = qHTS assay to test for compound auto fluorescence at 460 nm (blue) in HepG2 cells (AID 720687)
Summary of the method: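 Blue-channel autofluorescence (Ex/Em 405/460 nm, triamterene-equivalent) was measured after 1 hr compound exposure at 37 C, 5% CO2. Cells were HepG2, plated overnight at 37 C in MEM plus 10% FBS.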

[8] = target: Glucocorticoid receptor (Homo sapiens) (UniProt P04150); experiment: qHTS assay to identify small molecule agonists of the glucocorticoid receptor (GR) signaling pathway (AID 720691; active = well fitted activation curve with a large enough effect in the signal ratio in the repeat runs, not every such curve was filed as active; the % refers to the signal ratio); conditions: GR-bla HeLa, beta-lactamase reporter ratio, 18 h; activation: at 62.4 µM (top of the series)
Glucocorticoid receptor (Homo sapiens), sequence (P04150 whole entry, looked up): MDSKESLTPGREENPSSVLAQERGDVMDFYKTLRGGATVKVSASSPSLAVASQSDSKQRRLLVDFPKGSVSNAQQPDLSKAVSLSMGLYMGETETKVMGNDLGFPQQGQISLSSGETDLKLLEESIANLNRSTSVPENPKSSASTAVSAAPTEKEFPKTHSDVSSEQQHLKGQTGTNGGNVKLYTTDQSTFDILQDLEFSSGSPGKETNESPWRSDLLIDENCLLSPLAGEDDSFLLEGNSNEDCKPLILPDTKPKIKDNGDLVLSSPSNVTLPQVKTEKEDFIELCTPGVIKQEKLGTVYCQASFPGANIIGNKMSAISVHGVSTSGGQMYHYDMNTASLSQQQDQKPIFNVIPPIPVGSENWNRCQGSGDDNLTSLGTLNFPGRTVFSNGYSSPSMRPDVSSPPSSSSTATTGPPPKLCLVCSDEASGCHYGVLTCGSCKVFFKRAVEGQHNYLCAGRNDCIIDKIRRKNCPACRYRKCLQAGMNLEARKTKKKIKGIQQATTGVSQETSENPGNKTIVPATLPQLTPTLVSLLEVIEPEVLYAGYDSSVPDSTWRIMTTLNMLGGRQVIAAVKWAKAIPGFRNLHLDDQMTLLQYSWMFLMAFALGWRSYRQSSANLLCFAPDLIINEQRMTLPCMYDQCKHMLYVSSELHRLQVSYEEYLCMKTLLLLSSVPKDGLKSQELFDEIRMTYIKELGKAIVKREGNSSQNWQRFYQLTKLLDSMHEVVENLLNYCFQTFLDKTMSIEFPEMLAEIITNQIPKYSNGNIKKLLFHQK
Summary of the method: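 Measures GR pathway activation through a GRE-beta-lactamase reporter stably integrated in HeLa cells, with 18 h compound treatment at 37 C and fluorescence detection using a FRET substrate.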

[9] = target: Glucocorticoid receptor (Homo sapiens) (UniProt P04150); experiment: qHTS assay to identify small molecule antagonists of the glucocorticoid receptor (GR) signaling pathway (AID 720692; active = well fitted inhibition curve with a large enough effect in the signal ratio in the repeat runs, not every such curve was filed as active; the % refers to the signal ratio; note: potency is the fitted concentration of half-maximal effect)
Summary of the method: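 Tox21 10K library screened in concentration-response for blockade of dexamethasone (5 nM final)-induced GRE-bla reporter activity in HeLa cells; 18 h treatment, fluorescence read.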

[10] = qHTS assay to test for compound auto fluorescence at 460 nm (blue) in HepG2 cell free culture (AID 720685)
Summary of the method: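 Cell-free plates of MEM plus 10% FBS received 23 nL compound or DMSO vehicle; blue-channel (405/460 nm) intensity scored against triamterene as reference fluorophore.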

SMILES	outcome [1]	Potency [2]	outcome [3]	Potency [4]	Potency [5]	Potency [6]	Potency [7]	Potency [8]	Potency [9]	Potency [10]
COCCCC/C(=N\OCCN)c1ccc(C(F)(F)F)cc1	inactive	inactive	inactive	inactive	inactive	inactive	inactive	inactive	inactive	–
Nc1ccc2cc(S(=O)(=O)O)cc(O)c2c1N=Nc1ccccc1C(F)(F)F	inactive	inactive	inactive	inactive	inactive	inactive	inactive	inactive	inactive	–
CCOC(=O)/C=C(C)/C=C/C=C(C)/C=C/c1c(C)cc(OC)c(C)c1C	inactive	inactive	inactive	inactive	inactive	inactive	inactive	–	inactive	–
NNc1nc(-c2ccccc2)cs1	inactive	inactive	inactive	inactive	inactive	inactive	inactive	inactive	–	–
Nc1ccc(N)c2ccccc12	inactive	inactive	inactive	inactive	inactive	–	inactive	–	–	inactive
CCN(CCC#N)c1ccc(N=Nc2c(Cl)cc([N+](=O)[O-])cc2Cl)cc1	inactive	inactive	inactive	inactive	inactive	inactive	inactive	inactive	inactive	–
CCCCN(CCCC)c1ccc(C(=O)c2ccccc2C(=O)O)c(O)c1	inactive	inactive	inactive	inactive	–	inactive	inactive	–	–	inactive
c1cc(C(c2ccc(OCC3CO3)cc2)c2ccc(OCC3CO3)cc2)ccc1OCC1CO1 (configuration not stated)	inactive	inactive	inactive	inactive	inactive	inactive	inactive	inactive	49 µM (active)	–
CSc1cnc(C)cn1	inactive	inactive	inactive	inactive	inactive	inactive	inactive	inactive	–	–
CCc1oc2ccccc2c1C(=O)c1cc(Br)c(O)c(Br)c1	inactive	inactive	inactive	inactive	–	inactive	inactive	inactive	15.1 µM (active)	inactive
CCCCCCCCCCCCCCCCCC[N+](C)(C)Cc1ccccc1	inactive	inactive	inactive	inactive	–	inactive	inactive	–	–	inactive
CCCCCCCCOC(=O)c1ccc(O)cc1	inactive	inactive	inactive	inactive	–	inactive	inactive	–	–	inactive
CCCN(CCC)C(=O)C(CCC(=O)OCCCN1CCN(CCOC(=O)Cc2c(C)n(C(=O)c3ccc(Cl)cc3)c3ccc(OC)cc23)CC1)NC(=O)c1ccccc1 (configuration not stated)	inactive	inactive	inactive	inactive	–	inactive	inactive	–	–	inactive
COc1cc(-c2nc(NC(=O)c3cc4cc(C)cc(C)c4n3CC(=O)O)sc2CCC2CCCCC2)c(OC)cc1Cl	inactive	inactive	inactive	inactive	–	inactive	inactive	–	–	inactive
CCCCCCCCNC(C)C(O)c1ccc(SC(C)C)cc1 (configuration not stated)	inactive	inactive	inactive	inactive	–	inactive	inactive	–	–	–
Fc1ccc([C@@H]2CCNC[C@H]2COc2ccc3c(c2)OCO3)cc1	inactive	inactive	inactive	inactive	–	inactive	inactive	inactive	–	inactive
CCOc1ccc2nc3cc(N)ccc3c(N)c2c1	inactive	–	inactive	inactive	inactive	inactive	–	–	–	–
O=C1C=CC(=O)N1	inactive	inactive	inactive	inactive	–	inactive	inactive	–	–	–
Cc1onc(-c2c(Cl)cccc2Cl)c1C(=O)N[C@@H]1C(=O)N2[C@@H]1SC(C)(C)[C@@H]2C(=O)O	inactive	inactive	inactive	inactive	–	inactive	inactive	inactive	–	–
CCN(Cc1cccnc1)C(=O)c1cccc(Cl)c1[C@]1(C)C(=O)N(Cc2ccc(OC)cc2OC)c2ccc(Cl)cc21	inactive	inactive	inactive	inactive	–	inactive	inactive	–	–	inactive
Oc1ccc2cc(SSc3ccc4cc(O)ccc4c3)ccc2c1	inactive	inactive	inactive	inactive	–	inactive	inactive	–	–	–
CCC(C)(C)C1CCCCC1OC(C)=O (configuration not stated)	inactive	inactive	inactive	inactive	–	inactive	inactive	–	–	inactive
O=C(Oc1ccccc1)c1ccccc1C(=O)Oc1ccccc1	inactive	inactive	inactive	inactive	–	inactive	inactive	inactive	inactive	–
CCCCCCCC/C=C/CCCCCCCC1=NCCN1CCO	inactive	inactive	inactive	inactive	–	inactive	inactive	–	–	inactive
c1ccc(CSCc2ccccc2)cc1	inactive	inactive	inactive	inactive	–	inactive	inactive	inactive	–	–
CN(C)C(=O)C1(N2CCCCC2)CCN(CC[C@@]2(c3ccc(Cl)c(Cl)c3)CN(C(=O)c3ccccc3)CCO2)CC1	inactive	inactive	inactive	inactive	–	inactive	inactive	–	–	inactive
